Inconclusive results are not listed. Activity calls are given as the source filed them. How the source made its calls: active means hit-call score of the fitted dose curve at least 0.9, where 1 is the maximum; inconclusive means response in the unintended direction; inactive means score below 0.9.
What was measured:
[1] = Tanguay_ZF_120hpf_SOMI_legacy: (Legacy) Oregon State University Tanguay Lab 120 Hour Post-fertilization zebrafish Assay for Somite Malformation (AID 2283647)
Outline: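 Tropical 5D wild-type zebrafish embryos, dechorionated with pronase at 4 hpf, were placed singly at 6 hpf and statically exposed until 120 hpf at 28C in 0.64% DMSO. Somite malformation was scored present/absent by brightfield microscopy versus DMSO.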

[2] = Tanguay_ZF_120hpf_PFIN_legacy: (Legacy) Oregon State University Tanguay Lab 120 Hour Post-fertilization zebrafish Assay for Pectoral Fin Malformation (AID 2283648);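 further: each larva judged yes or no for fin defect by brightfield with dead larvae skipped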
Outline: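 Scoring of pectoral fin malformation was binary, made at 120 hpf on larvae exposed statically from 6 hpf after enzymatic chorion removal. Activity was fitted upward relative to DMSO controls at 0.64% (vol/vol).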

[3] = Tanguay_ZF_120hpf_CFIN_legacy: (Legacy) Oregon State University Tanguay Lab 120 Hour Post-fertilization zebrafish Assay for Caudal Fin Malformation (AID 2283649)
Outline: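 Tropical 5D wild-type embryos, dechorionated with pronase at 4 hpf, were placed singly in wells at 6 hpf and statically exposed to compound at 28C until 120 hpf (0.64% DMSO). Caudal fin malformation was scored present/absent by brightfield microscopy.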

[4] = Tanguay_ZF_120hpf_PIG_legacy: (Legacy) Oregon State University Tanguay Lab 120 Hour Post-fertilization zebrafish Assay for Pigmentation Malformation (AID 2283650)
Outline: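 Endpoint is incidence of abnormal pigmentation at 120 hpf in dechorionated 5D zebrafish exposed singly from 6 hpf at 28C, DMSO vehicle at 0.64%. Embryos dying by 24 or 120 hpf are excluded from scoring.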

[5] = Tanguay_ZF_120hpf_CIRC_legacy: (Legacy) Oregon State University Tanguay Lab 120 Hour Post-fertilization zebrafish Assay for Circulatory Malformation (AID 2283651)
Outline: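 Embryos are dechorionated at 4 hpf, plated one per well at 6 hpf, then held under static exposure at 28C until 120 hpf. Malformations are recorded as binary calls; mortality excludes other endpoints.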

[6] = Tanguay_ZF_120hpf_SWIM_legacy: (Legacy) Oregon State University Tanguay Lab 120 Hour Post-fertilization zebrafish Assay for Swim Bladder Malformation (AID 2283654);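 further: swim bladder malformation in each larva scored yes or no under brightfield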
Outline: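 Static waterborne exposure of single dechorionated Tropical 5D zebrafish embryos, 6–120 hpf, 28C, 0.64% DMSO final. Read-out: swim bladder malformation, present/absent, relative to DMSO negative control; trimethyltin chloride 5uM served as positive control.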

[7] = Tanguay_ZF_120hpf_TRUN_legacy: (Legacy) Oregon State University Tanguay Lab 120 Hour Post-fertilization zebrafish Assay for Truncated Body (AID 2283655)
Outline: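 Tropical 5D wild-type embryos, dechorionated with pronase at 4 hpf, were placed singly in wells at 6 hpf and statically exposed at 28C until 120 hpf, final DMSO 0.64%. Truncated body was scored present/absent by brightfield microscopy.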

[8] = Tanguay_ZF_120hpf_NC_legacy: (Legacy) Oregon State University Tanguay Lab 120 Hour Post-fertilization zebrafish Assay for Notochord and Tail Malformation (AID 2283656)
Outline: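 Binary scoring of notochord distortion by brightfield microscopy; embryos dying were not scored. Wild-type Tropical 5D embryos, chorion removed, exposed singly and statically from 6 to 120 hpf, 28C, sealed, 0.64% DMSO.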

Measured: AC50

O=C(O)c1ccc2c(c1)nc(C(=O)NC1CCN(C3CC3)CC1)n2Cc1cc(-c2ccc(Cl)s2)on1
inactive: all assays above

CCCCCCCCCCCCCCCCOS(=O)(=O)O
inactive: all assays above

CCCCC(CC)C(=O)OCCOCCOCCOC(=O)C(CC)CCCC (configuration not stated)
inactive: all assays above

OCC(CO)(CO)CO
inactive: all assays above

O=C(O)c1cccc(C(=O)O)c1
inactive: all assays above

O=C(NO)C1(NS(=O)(=O)c2ccc(Oc3ccc(F)cc3)cc2)CCOCC1
inactive: all assays above

O=S1(=O)CCCO1
not listed: [8]
inactive: all other assays above

Cc1ccc(S(=O)(=O)NC(=O)NN2CCCCCC2)cc1
inactive: all assays above

c1ccc(C(O[C@@H]2CCCN(CCc3ccc4c(c3)OCO4)C2)c2ccccc2)cc1
active: [2] 33.4 µM | [3] 37.2 µM | [4] 42.4 µM | [7] 38.2 µM
inactive: [1] | [5] | [6] | [8]

O=c1[nH]cnc2c1ncn2[C@H]1CC[C@@H](CO)O1
not listed: [8]
inactive: all other assays above

CCOC(N)=O
inactive: all assays above

CC(C)C(=O)Nc1ccc([N+](=O)[O-])c(C(F)(F)F)c1
inactive: all assays above

CC(C)c1nnc2ccc(-c3ocnc3-c3cc(F)ccc3F)cn12
inactive: all assays above

COS(C)(=O)=O
inactive: all assays above

Cc1nc(-c2ccccn2)ncc1C(=O)Nn1cc(C)c2cc(F)ccc21
not listed: [7]
inactive: all other assays above

CCCCCCCCN(C)C
inactive: all assays above

CCc1ccc(O)c(C(C)(C)C)c1
inactive: all assays above

CCCCCCOC(=O)CC(CC(=O)OCCCCCC)(OC(=O)CCC)C(=O)OCCCCCC
not listed: [6] | [8]
inactive: all other assays above

CCCc1ccccc1
not listed: [7]
inactive: all other assays above

OC[C@H]1O[C@@H]2O[C@H]3[C@H](O)[C@@H](O)[C@@H](O[C@H]4[C@H](O)[C@@H](O)[C@@H](O[C@H]5[C@H](O)[C@@H](O)[C@@H](O[C@H]6[C@H](O)[C@@H](O)[C@@H](O[C@H]7[C@H](O)[C@@H](O)[C@@H](O[C@H]1[C@H](O)[C@H]2O)O[C@@H]7CO)O[C@@H]6CO)O[C@@H]5CO)O[C@@H]4CO)O[C@@H]3CO
not listed: [8]
inactive: all other assays above

O=C(O)[C@H](O)[C@@H](O)C(=O)O
inactive: all assays above

CCn1nc(C)c2c1C(=O)NCC(c1ccc(O)cc1)=N2
inactive: all assays above

Nc1ccn([C@@H]2O[C@H](CO)[C@@H](O)[C@@H]2O)c(=O)n1
inactive: all assays above

NC(=O)N1c2ccccc2C=Cc2ccccc21
inactive: all assays above

CCN(CC)C(=S)SSC(=S)N(CC)CC
inactive: [2] | [3] | [4]
active: [1] 619 nM | [5] 5.12 µM | [6] 1.1 µM | [7] 0.904 µM | [8] 112 nM

NC(=O)NN=Cc1ccc([N+](=O)[O-])o1
inactive: all assays above

c1ccc2ncccc2c1
inactive: all assays above

C=CCc1cc(S(=O)(=O)c2ccc(O)c(CC=C)c2)ccc1O
not listed: [8]
inactive: all other assays above

c1ccc2c(c1)-c1cccc3c1c-2cc1ccccc13
not listed: [8]
inactive: all other assays above

OCc1ccccc1
inactive: all assays above

OCCNCCO
inactive: all assays above

CC(=O)c1ccccc1
inactive: all assays above
